Assay in all cases: DAPPL (digital affinity profiling via proximity ligation, sequencing); 10 mM Tris-HCl pH 7.5, 50 mM NaCl, 1 mM DTT, 4% glycerol, room temperature, 30 min; GST-TFs on glutathione beads, 16-mer random dsDNA library, 0.1% formaldehyde crosslink after washing; high values mean tight binding
What all share (settings): protein: recombinant; tags: N-terminal GST; dsDNA, one strand shown

The target in one assay is ELF4 (Homo sapiens, UniProt Q99607 1-663). In short, it runs like this: (§1)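 Each value of binding signal is a hexamer's read frequency for a factor divided by the same hexamer's frequency in the tag-only sample. Barcoded, bead-captured GST fusions of human transcription factors made in yeast were pooled with that sample and incubated with 200 nmole of a random double-stranded 16-mer DNA library in Tris/NaCl/DTT/glycerol buffer at room temperature for 30 min. Washing, 0.1% formaldehyde crosslinking, proximity ligation, PCR and Illumina NextSeq500 sequencing followed.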

The target in a further assay is T1, ELK4 (Homo sapiens, UniProt P28324-2 1-405).
T1 sequence: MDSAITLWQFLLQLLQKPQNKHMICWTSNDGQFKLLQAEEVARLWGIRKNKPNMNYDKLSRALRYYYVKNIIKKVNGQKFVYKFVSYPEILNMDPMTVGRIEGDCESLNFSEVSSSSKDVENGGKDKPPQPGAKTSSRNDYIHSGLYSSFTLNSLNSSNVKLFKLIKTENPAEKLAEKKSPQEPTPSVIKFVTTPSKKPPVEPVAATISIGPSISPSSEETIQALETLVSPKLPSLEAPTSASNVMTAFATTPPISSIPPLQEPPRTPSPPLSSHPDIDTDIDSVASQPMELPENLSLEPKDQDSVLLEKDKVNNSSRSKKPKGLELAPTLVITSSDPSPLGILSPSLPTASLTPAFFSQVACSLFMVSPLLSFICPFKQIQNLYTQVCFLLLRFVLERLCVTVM
In short, it runs like this: as §1

The next assay addresses T2, ETV2 (Homo sapiens, UniProt O00321 1-342).
T2 sequence: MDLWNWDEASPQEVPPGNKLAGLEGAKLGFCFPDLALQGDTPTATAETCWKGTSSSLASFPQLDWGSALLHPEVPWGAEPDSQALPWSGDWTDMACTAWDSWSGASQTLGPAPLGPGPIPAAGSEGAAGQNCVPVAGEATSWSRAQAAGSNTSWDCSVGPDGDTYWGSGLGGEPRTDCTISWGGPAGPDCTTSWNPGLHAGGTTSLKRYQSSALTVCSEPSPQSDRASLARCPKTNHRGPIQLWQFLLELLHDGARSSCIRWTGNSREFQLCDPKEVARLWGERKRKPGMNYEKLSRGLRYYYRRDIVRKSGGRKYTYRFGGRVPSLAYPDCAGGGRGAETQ
In short, it runs like this:
as §1

A further assay concerns the target T3, ELF3 (Homo sapiens, UniProt P78545 1-371).
T3 sequence: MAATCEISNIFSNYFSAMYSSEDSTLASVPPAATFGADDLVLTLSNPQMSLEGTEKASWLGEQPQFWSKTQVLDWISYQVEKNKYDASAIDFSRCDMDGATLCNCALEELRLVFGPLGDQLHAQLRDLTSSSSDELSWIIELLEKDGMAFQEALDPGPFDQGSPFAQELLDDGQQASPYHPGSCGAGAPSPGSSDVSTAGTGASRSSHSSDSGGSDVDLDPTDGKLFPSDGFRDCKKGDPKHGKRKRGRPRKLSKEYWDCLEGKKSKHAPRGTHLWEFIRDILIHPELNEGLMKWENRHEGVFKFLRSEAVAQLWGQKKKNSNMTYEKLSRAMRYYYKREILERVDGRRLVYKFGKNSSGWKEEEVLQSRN
In short, it runs like this: as §1

In a further assay the target is CRX (Homo sapiens, UniProt O43186 1-299). Put shortly:
as §1

The next assay concerns the target T4, ERF (Homo sapiens, UniProt P50548 1-548).
T4 sequence: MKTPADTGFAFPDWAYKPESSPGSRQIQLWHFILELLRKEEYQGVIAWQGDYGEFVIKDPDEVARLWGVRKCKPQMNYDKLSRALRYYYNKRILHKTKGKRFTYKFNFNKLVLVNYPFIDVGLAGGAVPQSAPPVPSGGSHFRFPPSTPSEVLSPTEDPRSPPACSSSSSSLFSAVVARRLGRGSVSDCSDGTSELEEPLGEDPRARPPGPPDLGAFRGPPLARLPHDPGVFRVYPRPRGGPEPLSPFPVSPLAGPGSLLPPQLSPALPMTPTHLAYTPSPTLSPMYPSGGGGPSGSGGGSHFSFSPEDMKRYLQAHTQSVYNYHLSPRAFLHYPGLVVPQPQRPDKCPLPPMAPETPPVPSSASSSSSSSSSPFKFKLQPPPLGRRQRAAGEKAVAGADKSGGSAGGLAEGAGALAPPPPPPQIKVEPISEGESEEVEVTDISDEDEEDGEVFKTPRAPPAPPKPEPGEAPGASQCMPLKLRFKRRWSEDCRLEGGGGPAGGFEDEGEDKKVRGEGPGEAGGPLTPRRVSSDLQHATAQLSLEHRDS
Put shortly:
as §1

A further assay has as its target T5, ETV3L (Homo sapiens, UniProt Q6ZN32 1-361).
T5 sequence: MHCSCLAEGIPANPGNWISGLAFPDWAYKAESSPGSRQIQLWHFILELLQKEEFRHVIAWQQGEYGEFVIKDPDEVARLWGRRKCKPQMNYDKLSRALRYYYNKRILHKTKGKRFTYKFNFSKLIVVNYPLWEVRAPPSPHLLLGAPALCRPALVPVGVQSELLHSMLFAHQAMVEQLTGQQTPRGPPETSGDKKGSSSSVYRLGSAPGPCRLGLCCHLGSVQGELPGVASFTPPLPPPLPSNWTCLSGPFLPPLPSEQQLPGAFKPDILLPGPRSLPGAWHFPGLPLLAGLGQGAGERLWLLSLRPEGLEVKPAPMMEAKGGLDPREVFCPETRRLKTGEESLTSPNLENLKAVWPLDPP
Put shortly:
as §1

Another assay concerns the target T6, ETS2 (Homo sapiens, UniProt P15036 1-469).
T6 sequence: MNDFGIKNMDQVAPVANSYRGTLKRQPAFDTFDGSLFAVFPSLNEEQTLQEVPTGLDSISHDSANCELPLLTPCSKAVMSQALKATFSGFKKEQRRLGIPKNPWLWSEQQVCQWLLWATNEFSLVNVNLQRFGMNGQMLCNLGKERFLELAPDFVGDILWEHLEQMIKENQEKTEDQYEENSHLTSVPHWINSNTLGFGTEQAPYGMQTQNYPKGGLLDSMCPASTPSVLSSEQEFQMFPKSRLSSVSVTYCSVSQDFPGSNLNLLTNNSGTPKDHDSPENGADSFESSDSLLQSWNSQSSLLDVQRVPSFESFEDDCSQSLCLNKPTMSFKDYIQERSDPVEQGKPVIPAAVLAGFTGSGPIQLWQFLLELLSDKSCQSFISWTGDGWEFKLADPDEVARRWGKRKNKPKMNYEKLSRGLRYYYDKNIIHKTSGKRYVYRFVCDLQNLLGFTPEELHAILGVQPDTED
Put shortly:
as §1

For a further assay, the target named is T7, ETV7 (Homo sapiens, UniProt Q9Y603 1-341).
T7 sequence: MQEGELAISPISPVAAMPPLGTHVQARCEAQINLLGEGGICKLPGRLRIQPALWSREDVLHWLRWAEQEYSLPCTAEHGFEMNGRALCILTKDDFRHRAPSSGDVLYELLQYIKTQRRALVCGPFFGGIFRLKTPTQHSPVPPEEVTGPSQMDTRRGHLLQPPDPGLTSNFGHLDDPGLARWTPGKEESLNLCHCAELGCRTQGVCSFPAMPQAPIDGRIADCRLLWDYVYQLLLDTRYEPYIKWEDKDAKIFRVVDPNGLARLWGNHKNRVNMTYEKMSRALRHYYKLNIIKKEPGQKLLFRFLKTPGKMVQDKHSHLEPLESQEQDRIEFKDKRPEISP
Put shortly: as §1

The target in the next assay is T8, ELF5 (Homo sapiens, UniProt Q9UKW6-2 1-255).
T8 sequence: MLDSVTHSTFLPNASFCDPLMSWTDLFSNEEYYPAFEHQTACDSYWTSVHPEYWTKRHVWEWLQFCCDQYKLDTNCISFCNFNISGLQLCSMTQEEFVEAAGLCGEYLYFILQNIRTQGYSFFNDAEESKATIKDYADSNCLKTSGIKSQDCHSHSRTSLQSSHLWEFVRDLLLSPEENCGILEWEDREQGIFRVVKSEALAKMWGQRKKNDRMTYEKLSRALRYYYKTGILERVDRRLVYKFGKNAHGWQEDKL
In short, it runs like this: as §1

A further assay concerns the target ETV6 (Homo sapiens, UniProt P41212 1-452). In short, it runs like this: as §1

Sequence of ELF4 (Q99607 whole entry, the tested form may be a part): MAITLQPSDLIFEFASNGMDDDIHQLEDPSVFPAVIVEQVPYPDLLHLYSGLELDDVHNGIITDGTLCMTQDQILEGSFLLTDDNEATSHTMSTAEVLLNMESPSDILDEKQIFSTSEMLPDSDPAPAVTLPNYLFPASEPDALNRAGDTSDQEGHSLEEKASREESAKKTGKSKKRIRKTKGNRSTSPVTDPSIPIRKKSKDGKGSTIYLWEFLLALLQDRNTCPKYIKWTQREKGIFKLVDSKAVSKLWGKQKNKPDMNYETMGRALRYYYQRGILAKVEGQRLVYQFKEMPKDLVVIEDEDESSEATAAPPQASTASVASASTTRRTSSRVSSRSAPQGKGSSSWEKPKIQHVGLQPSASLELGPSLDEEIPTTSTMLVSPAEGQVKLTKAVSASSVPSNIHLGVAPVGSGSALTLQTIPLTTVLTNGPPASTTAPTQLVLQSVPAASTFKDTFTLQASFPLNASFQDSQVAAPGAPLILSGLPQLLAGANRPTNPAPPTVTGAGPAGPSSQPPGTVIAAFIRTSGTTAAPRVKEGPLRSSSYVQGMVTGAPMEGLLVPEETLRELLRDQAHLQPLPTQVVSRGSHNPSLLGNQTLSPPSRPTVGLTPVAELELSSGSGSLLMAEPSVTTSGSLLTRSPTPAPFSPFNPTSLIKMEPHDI
Sequence of CRX (O43186 whole entry): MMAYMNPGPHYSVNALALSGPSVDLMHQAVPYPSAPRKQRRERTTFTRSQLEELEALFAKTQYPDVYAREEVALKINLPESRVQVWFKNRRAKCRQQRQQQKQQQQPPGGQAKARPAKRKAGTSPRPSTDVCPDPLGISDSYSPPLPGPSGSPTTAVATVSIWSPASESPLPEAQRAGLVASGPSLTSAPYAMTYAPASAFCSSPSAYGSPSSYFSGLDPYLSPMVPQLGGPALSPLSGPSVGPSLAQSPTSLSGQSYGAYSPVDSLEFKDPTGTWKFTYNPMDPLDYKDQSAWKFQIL
Sequence of ETV6 (P41212 whole entry): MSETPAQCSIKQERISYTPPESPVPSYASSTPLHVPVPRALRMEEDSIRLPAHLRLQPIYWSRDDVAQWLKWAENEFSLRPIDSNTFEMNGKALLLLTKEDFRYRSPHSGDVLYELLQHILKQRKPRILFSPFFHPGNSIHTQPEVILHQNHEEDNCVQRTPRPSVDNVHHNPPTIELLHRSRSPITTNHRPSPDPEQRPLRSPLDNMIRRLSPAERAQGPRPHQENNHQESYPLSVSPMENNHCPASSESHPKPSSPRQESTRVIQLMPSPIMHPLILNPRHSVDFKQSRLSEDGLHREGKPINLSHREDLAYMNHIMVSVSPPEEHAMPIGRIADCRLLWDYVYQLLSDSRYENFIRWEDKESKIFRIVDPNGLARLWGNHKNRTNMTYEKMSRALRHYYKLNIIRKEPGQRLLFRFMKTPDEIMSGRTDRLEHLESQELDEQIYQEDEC

TTGACG: the binding signal in the assay with ELF4 was 1.15 fold enrichment (6-mer frequency, TF over GST control); with ELK4, 1.21 fold enrichment (6-mer frequency, TF over GST control); with ETV2, 1.23 fold enrichment (6-mer frequency, TF over GST control); with ELF3, 1.21 fold enrichment (6-mer frequency, TF over GST control); in the assay with CRX it was 1.01 fold enrichment (6-mer frequency, TF over GST control); in the assay with ERF, 1.27 fold enrichment (6-mer frequency, TF over GST control). Moreover, the binding signal was 1.12 fold enrichment (6-mer frequency, TF over GST control) with ETV3L; 1.08 fold enrichment (6-mer frequency, TF over GST control) with ETS2; 1.19 fold enrichment (6-mer frequency, TF over GST control) with ETV7; 1.07 fold enrichment (6-mer frequency, TF over GST control) with ELF5; 1.15 fold enrichment (6-mer frequency, TF over GST control) in the assay with ETV6.

(Values after publication PMC7862700, “An all-to-all approach to the identification of sequence-specific readers for epigenetic DNA modifications on cytosine”.)
